Screening data deposited in PubChem BioAssay by The Scripps Research Institute Molecular Screening Center.
Only some compounds are listed: those with a hit (about 3.5% of all), similar ones and a draw of the others.
MITF primary: inhibitors of human MITF; inhibition, % at 2.6 µM; 650,000 compounds, 0.91% hits; AlphaScreen MITF homodimerization, bead proximity signal; in the data active = inhibition above about 50%
Target sequence (O75030 whole entry, looked up): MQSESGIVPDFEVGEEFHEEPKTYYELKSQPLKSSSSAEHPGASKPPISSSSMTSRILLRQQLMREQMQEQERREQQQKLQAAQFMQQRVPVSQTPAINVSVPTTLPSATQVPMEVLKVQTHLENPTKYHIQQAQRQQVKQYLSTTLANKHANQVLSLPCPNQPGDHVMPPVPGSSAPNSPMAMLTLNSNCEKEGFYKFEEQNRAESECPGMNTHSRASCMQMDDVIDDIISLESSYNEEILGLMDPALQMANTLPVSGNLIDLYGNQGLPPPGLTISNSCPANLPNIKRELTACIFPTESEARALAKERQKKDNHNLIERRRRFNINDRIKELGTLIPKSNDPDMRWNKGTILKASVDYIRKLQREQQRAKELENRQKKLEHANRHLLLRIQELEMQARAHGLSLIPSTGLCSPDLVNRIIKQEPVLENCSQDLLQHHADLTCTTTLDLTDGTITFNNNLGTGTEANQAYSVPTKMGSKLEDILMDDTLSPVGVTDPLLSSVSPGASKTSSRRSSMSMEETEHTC
GPR151 ag: activators of human GPR151; Q8TDV0; PathHunter beta-arrestin GPR151 cells, luminescence; activation, % at 11.2 µM; 650,000 compounds, 1% hits; in the data active = activation above about 4.9%
FBW7 activator: human FBW7 E3 ligase activation, primary screen; AlphaScreen FBW7–phospho-cyclin E peptide binding, activator screen; normalized activity (activation), % at 26.1 µM; 650,000 compounds, 0.13% hits; AID 1259310; in the data active = normalized activity above about 1.9%;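 note: purified mutant Fbw7 with reduced substrate affinity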
TEAD-YAP block: TEAD-YAP interaction inhibition; HEK-TIYL cells, TEAD-Gal4/YAP UAS-luciferase luminescence; inhibition, % at 9.12 µM; 640,000 compounds, 1.4% hits; AID 1259422; in the data active = inhibition above about 32%
GPR151 conf act: confirmation of human GPR151 activators | shares compounds with GPR151 ag | 6,700 tested, under 10 active | activation, % at 11.2 µM | AID 1508609 | GPR151 PathHunter beta-arrestin cells, luminescence, 90 min; % of EA-reagent control over plate median;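 active = mean percent activation across replicates above the confirmation screen cutoff of 4.91%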
GPR119 counter: activates human GPR119 in a GPR151 counter-screen; shares compounds with GPR151 ag; 6,700 compounds, 0.3% hits; activation, % at 11.2 µM; GPR119 PathHunter beta-arrestin cells, luminescence, 90 min; 0 = compound-well median, 100 = enzyme-acceptor control;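 active = mean percent activation in the counterscreen above 29.09%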;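 note: counterscreen on off-target GPR119 to flag nonselective hits from the GPR151 activator screen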
Large screens that a line does not name were inactive (follow-up assays come after a bar, where shown).

Cc1cc(C)n(-c2ccc(N3CCN(C(=O)COc4ccccc4)CC3)nn2)n1	none
CCc1ccccc1NC(=O)CC1Sc2ccc(C(F)(F)F)cc2NC1=O (configuration not stated)	none
CCOc1cccc(/C=C2/SC(=S)N(CCC(=O)O)C2=O)c1	GPR151 ag 4.9 | GPR151 conf act inactive | GPR119 counter inactive
CC1CCC2(CC1)NC(=O)N(CC(=O)NC(=O)NCc1ccccc1)C2=O (configuration not stated)	GPR151 ag 5.5 | GPR151 conf act inactive | GPR119 counter inactive
CC(C)N(CCNC1CCS(=O)(=O)C1)C(C)C (configuration not stated)	GPR151 ag 8.4 | GPR151 conf act inactive | GPR119 counter inactive
CCC(C)c1ccccc1NC(=O)c1ccco1 (configuration not stated)	none
COc1ccc(C(=O)NC(C)C(c2cccs2)N2CCOCC2)cc1OC (configuration not stated)	none
O=C(NCc1ccc(Cl)c(Cl)c1)C(Cl)Cl	none
Cc1nc2ccccc2c2oc(C(=O)NCCCN3CCCCCC3)cc12	none
Cc1ccc2cc(C3CC(c4cccs4)=NN3C(=O)CCC(=O)O)c(Cl)nc2c1 (configuration not stated)	none
C[n+]1cccc(C(=O)Nc2ccccc2)c1	GPR151 ag 5.4 | GPR151 conf act inactive | GPR119 counter inactive
Brc1ccccc1-c1nnc2sc(-c3ccc4c(c3)OCCO4)nn12	GPR151 ag 5.7 | GPR151 conf act inactive | GPR119 counter inactive
O=C(Cn1nnc(-c2ccc([N+](=O)[O-])cc2)n1)NCC1CC1	GPR151 ag 5.9 | GPR151 conf act inactive | GPR119 counter inactive
Cc1noc(C)c1CC(=O)N1CCc2c([nH]c3ccccc23)C1c1ccccn1 (configuration not stated)	none
COc1ccc(-c2cc(C(F)(F)F)n3nc(C(=O)NCCc4ccccc4)cc3n2)cc1	GPR151 ag 13 | GPR151 conf act inactive | GPR119 counter inactive
Cc1cccc(CNC(=O)CN(C)c2nnc(N3CCCC3=O)s2)c1	none
COc1ccc(/C(C)=N\NC(=O)COc2ccc(C)cc2[N+](=O)[O-])cc1OC	GPR151 ag 7.4 | GPR151 conf act inactive | GPR119 counter inactive
COC(=O)c1cn(NC(=O)/C=C/c2ccc(Br)cc2)c(=O)c2ccccc12	GPR151 ag 7.8 | GPR151 conf act inactive | GPR119 counter inactive
O=[N+]([O-])c1ccccc1-c1cnn(-c2ccc(F)cc2F)c1	GPR151 ag 5.9 | GPR151 conf act inactive | GPR119 counter inactive
CCN(CC(=O)NC(C)C)C(=O)C(CCSC)NC(=O)c1cccc(C)c1 (configuration not stated)	GPR151 ag 6.3 | GPR151 conf act inactive | GPR119 counter inactive
Cc1ccc2oc3c(c(=O)c2c1)C(c1ccccn1)N(c1cc(C)on1)C3=O (configuration not stated)	none
CCOC(=O)C1=C(C)N=c2s/c(=C\c3ccc(Br)o3)c(=O)n2C1c1ccc(OC(C)C)cc1 (configuration not stated)	GPR151 ag 5.0 | GPR151 conf act inactive | GPR119 counter inactive
CCCCCC(=O)Oc1ccc(-c2cnc3ccccc3n2)cc1	none
CCOC(=O)c1cnc2cc(-c3cccc(F)c3)[nH]n2c1=O	none
COc1ccc(-c2nc(SC3CCCC3)c3c(=O)n(C)c(=O)n(C)c3n2)cc1OC	none
Cc1ccc(CN2CCN(CC3CC=CCC3)CC2)cc1 (configuration not stated)	none
O=C(CSc1n[nH]c(COc2ccc(Cl)cc2)n1)N1CCc2ccccc21	none
O=C(Nc1ccc2[nH]ncc2c1)c1cc(-c2ccccc2)n[nH]1	none
CN(Cc1ccccc1)S(=O)(=O)c1ccc(NS(C)(=O)=O)cc1	GPR151 ag 5.7 | GPR151 conf act inactive | GPR119 counter inactive
N#C/C(=C\c1ccc(Br)c([N+](=O)[O-])c1)c1nn(-c2ccccc2)c(N)c1C#N	GPR151 ag 4.9 | GPR151 conf act inactive | GPR119 counter inactive
Nc1ccc(C(=O)Nc2ccc(Oc3cccc(Oc4ccc(NC(=O)c5ccc(N)cc5)cc4)c3)cc2)cc1	GPR151 ag 6.1 | GPR151 conf act inactive | GPR119 counter inactive
CCCc1nnc(NC(=O)NCN2C(=O)C3C4C=CC(C4)C3C2=O)s1 (configuration not stated)	none
